The results in this text go back to PubChem BioAssay (NCATS).

Several values for one entry are separate records, joined by “and”; a condition that tells them apart may be missing. Equal entries are not always repeated. Results filed as inconclusive are left out. More than one record can exist for a structure, and the calls need not agree. Values without a mark were called inactive. Activity calls are given as the source filed them. The call rests on the fitted dose curve; in most records, active means well fitted inhibition curve with a large enough effect; inconclusive means small, poorly fitted or top-dose-only effect; inactive means flat fitted curve, though single readings scatter.

A short description of assay [1]: Drug repurposing screens with cells derived from glioblastoma tumor samples (AID 1345199). Further: nearly all actives have a fitted effect of over 40% in size. Conditions: GBM patient neurospheres viability, ATP luminescence, 48 h. The method in brief:
(§1)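 Four patient lines of CD133+ GBM neurospheres were screened at several concentrations; hits were retested in those lines plus three slower-growing GBM lines, using 48-hour treatment and ATP-based viability.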

Another assay concerns astro (control astrocytes). The description is as above. Conditions: viability, ATP luminescence, 48 h; series mostly up to 45.9 µM. The method in brief: as §1
Where [2] appears, read: at 45.9 µM (top of the series), tumour line B.
The mark [3] stands for this setting: at 45.9 µM (top of the series), tumour line D.
Setting [4] is: at 46.1 µM (top of the series), tumour line C.
[5] abbreviates: at 46 µM (top of the series), tumour line A.
On the % scale 0 is the no-effect control and ±100 the full control effect; potency means the concentration at half of the fitted maximal effect.

On to `CS(=O)(=O)OCCCNCCCOS(C)(=O)=O`, for which the activity, negative = cell killing in assay [1] (setting [2]) is 5.52%; in assay [1] (setting [3]), -25.4%; in assay [1] (setting [4]) it was 2.38%. For the same molecule, the Potency in assay [1] (tumour line A) was 39.8 µM (active). For the same molecule, the Potency entry with astro was “inactive”.
The matching figures for `CC(=O)S[C@@H]1CC2=CC(=O)CC[C@]2(C)[C@H]2CC[C@@]3(C)[C@@H](CC[C@@]34CCC(=O)O4)[C@H]12`: -27.2%, -26.7%, -22.4%, 10 µM (active) and “inactive”.
As for `O=P(O)(O)C(O)(Cc1cnc2ccccn12)P(=O)(O)O`, the activity, negative = cell killing in assay [1] (setting [2]) was -3.54%; in assay [1] (setting [3]) it was 2.92%; in assay [1] (setting [5]) it was -12.2%; in assay [1] (setting [4]), 2.63%. In addition, in the assay on astro, the Potency result is “inactive”.
For the molecule `CCN1CCCC1CNC(=O)c1cc(S(=O)(=O)CC)ccc1OC` (stereo not given), the activity, negative = cell killing in assay [1] (setting [2]) was -1.25% and -14.5%; in assay [1] (setting [3]) it was -0.732% and -9.3%; in assay [1] (setting [5]), -20%; in assay [1] (setting [4]) it was 11.5% and 15.2%. For the same molecule, the Potency entry with astro was “inactive”.
On to `CC(C)(S)C(=O)N[C@@H](CS)C(=O)O`, for which the activity, negative = cell killing in assay [1] (setting [2]) is -12.3% and -6.78%; in assay [1] (setting [3]), -24.6% and -16.1%; in assay [1] (setting [4]), -15.9% and -10.8%. In addition, the Potency in assay [1] (tumour line A) was 39.8 µM (active). Further, the Potency entry in the assay with astro is “inactive”.
Regarding `CCCC(CCC)C(N)=O`, the activity, negative = cell killing in assay [1] (setting [2]) was 1.34%; in assay [1] (setting [3]), -12.3%; in assay [1] (setting [5]), -16.5%; in assay [1] (setting [4]), 0.0882%. Besides, the Potency entry with astro was “inactive”.
For `Nc1c(CC(=O)O)cccc1C(=O)c1ccccc1`, the activity, negative = cell killing in assay [1] (setting [2]) is -6.42% and -16.2%; in assay [1] (setting [3]), 1.99% and -19.1%; in assay [1] (setting [5]), -11.4%; in assay [1] (setting [4]) it was -6.15% and -12.2%. Further, in the assay on astro, the Potency entry is “inactive”.
As for `CCCCCCCCCCCCCCCC(=O)OCCC1CCN(CCCN2c3ccccc3Sc3ccc(S(=O)(=O)N(C)C)cc32)CC1`, the activity, negative = cell killing in assay [1] (setting [2]) is -1.24%; in assay [1] (setting [3]), -12.7%; in assay [1] (setting [5]) it was -28.1%; in assay [1] (setting [4]) it was 11%. Further, the Potency entry in the assay on astro was “inactive”.
Regarding `C[C@H]1C[C@@H]2[C@H]([C@@H](O)C[C@@]3(C)[C@H]2CC[C@]3(O)C(=O)COC(=O)CCC(=O)O)[C@@]2(C)C=CC(=O)C=C12`, the activity, negative = cell killing was -16.2% in assay [1] (setting [2]), -23.4% in assay [1] (setting [3]), -16.8% in assay [1] (setting [5]) and -3.84% in assay [1] (setting [4]). In addition, the Potency entry in the assay on astro is “inactive”.
In the same order, the values of `NCCCC[C@H](NC(=O)[C@@H]1CCCN1C(=O)[C@@H]1CSSC[C@H](N)C(=O)N[C@@H](Cc2ccccc2)C(=O)N[C@@H](Cc2ccccc2)C(=O)N[C@@H](CCC(N)=O)C(=O)N[C@@H](CC(N)=O)C(=O)N1)C(=O)NCC(N)=O` are -4.48%, -4.17%, -29.5%, -22.2% and “inactive”.
For `C/C(=C(/CCO)SSCC1CCCO1)N(C=O)Cc1cnc(C)nc1N` (stereo not given), the activity, negative = cell killing in assay [1] (setting [2]) is -8.31% and -21.8%; in assay [1] (setting [3]), -10.4% and -21.6%; in assay [1] (setting [4]), -12.1% and -0.697%. Besides, the Potency in assay [1] (tumour line A) was 25.1 µM (active). Also, the Potency entry in the assay on astro was “inactive”.
Turning to `O=C1C(c2[nH]c3ccc(S(=O)(=O)O)cc3c2O)=Nc2ccc(S(=O)(=O)O)cc21`, the activity, negative = cell killing in assay [1] (setting [2]) was -3.91% and -0.988% and -8.05%; in assay [1] (setting [3]), -5.52% and -3.79% and -6.7%; in assay [1] (setting [5]), -11.9%; in assay [1] (setting [4]), 2.85% and 2.31% and 15%. Besides, the Potency result with astro was “inactive”.
In the case of `NCCCC[C@H](NC(=O)[C@@H]1CCCN1C(=O)[C@@H]1CSSC[C@H](N)C(=O)N[C@@H](Cc2ccc(O)cc2)C(=O)N[C@@H](Cc2ccccc2)C(=O)N[C@@H](CCC(N)=O)C(=O)N[C@@H](CC(N)=O)C(=O)N1)C(=O)NCC(N)=O`, the activity, negative = cell killing in assay [1] (setting [2]) was -6.49% and -12.6%; in assay [1] (setting [3]), -7.59% and -12.4%; in assay [1] (setting [5]), -33.8%; in assay [1] (setting [4]), 13.1%. In the assay on astro, the Potency result was “inactive”.
As to `CCC(=O)OCC(=O)[C@@]1(OC(=O)CC)[C@H](C)C[C@H]2[C@@H]3CCC4=CC(=O)C=C[C@]4(C)[C@@]3(F)[C@@H](O)C[C@@]21C`, the activity, negative = cell killing in assay [1] (setting [2]) is -7.21%; in assay [1] (setting [3]) it was -9.28%; in assay [1] (setting [4]) it was -2.15%. Further, in assay [1] (tumour line A), the Potency is 17.8 µM (active). Besides, the Potency result in the assay with astro is “inactive”.
In the case of `CS(=O)(=O)NC(=O)CCC/C=C\C[C@H]1C(=O)C[C@@H](O)[C@@H]1/C=C/[C@H](O)COc1ccccc1`, the activity, negative = cell killing is -2.71% in assay [1] (setting [2]), -15.8% in assay [1] (setting [3]), -29.7% in assay [1] (setting [5]) and 0.501% in assay [1] (setting [4]). For the same molecule, in the assay on astro, the Potency result was “inactive”.
On to `CCOC(=O)[C@H](CCc1ccccc1)N[C@@H](C)C(=O)N1CC2(C[C@H]1C(=O)O)SCCS2`, for which the activity, negative = cell killing in assay [1] (setting [2]) is -13.1%; in assay [1] (setting [3]) it was 3.06%; in assay [1] (setting [5]), -27.1%; in assay [1] (setting [4]), 2.21%. In addition, the Potency result in the assay on astro was “inactive”.
As to `CCCCCC(O)/C=C/C=O` (stereo not given), the activity, negative = cell killing in assay [1] (setting [2]) is 5.27%; in assay [1] (setting [3]), -8.74%; in assay [1] (setting [5]), -27.6%; in assay [1] (setting [4]) it was 8.89%. Besides, the Potency entry with astro was “inactive”.
In the case of `CCCC(=O)O[C@]1(C(=O)COC(=O)CC)[C@@H](C)C[C@H]2[C@@H]3CCC4=CC(=O)C=C[C@]4(C)[C@@]3(F)[C@@H](O)C[C@@]21C`, the activity, negative = cell killing in assay [1] (setting [2]) is -13%; in assay [1] (setting [3]), -14.2%; in assay [1] (setting [4]), 9.54%. The Potency in assay [1] (tumour line A) was 12.6 µM (active). Also, the Potency result in the assay with astro was “inactive”.
